# According to PubChem BioAssay (EPA / NIEHS):
# A structure can be active in one record and inactive in another. The source made the active and inactive calls. How the source made its calls: active means hit-call score of the fitted dose curve at least 0.9, where 1 is the maximum; inactive means score below 0.9.
# Target: Nuclear respiratory factor 1 (Homo sapiens) (UniProt Q16656)
# Experiment: ATG_NRF1_CIS: Attagene CIS-FACTORIAL HepG2 Assay for human Nuclear Respiratory Factor 1 (NRF1) Orphan Gene (AID 2282987)
# Conditions: HepG2 NRF1 cis-element reporter, Attagene multiplex; actives raise or lower the signal
# Procedure: ATG_CIS is a cell-based, multiplexed-readout assay that uses HepG2, a human liver cell line, with measurements taken at 24 hours after chemical dosing in a 24-well plate.ATG_NRF1_CIS is one of 52 assay component(s) measured or calculated from the ATG_CIS assay. It is designed to make measurements of mRNA induction, a form of inducible reporter, as detected with fluorescence intensity signals by Reverse transcription polymerase chain reaction (RT-PCR) and Capillary electrophoresis technology.Data from the assay component ATG_NRF1_CIS was analyzed into 1 assay endpoint. This assay endpoint, ATG_NRF1_CIS, was analyzed with bidirectional fitting relative to DMSO as the negative control and baseline of activity. Using a type of inducible reporter, measures of mRNA for gain or loss-of-signal activity can be used to understand the reporter gene at the transcription factor-level as they relate to the gene NRF1. Furthermore, this assay endpoint can be referred to as a primary readout, because this assay has produced multiple assay endpoints where this one serves a reporter gene function. To generalize the intended target to other relatable targets, this assay endpoint is annotated to the dna binding intended target family, where the subfamily is nuclear respiratory factors.
# Human liver HepG2 cells are transiently transfected with multiple reporter transcription units (MRTUs) in 6-well plates using FuGene 6 reagent (Roche; 3 ml FuGene/1 mg DNA). The MRTU constructs are regulated by a cis-regulating element (promoter). […] A major difference between the CIS and TRANS system is that in CIS activities of endogenous TFs are measured, whereas the TRANS assay evaluates changes in activities of exogenous, chimeric NR-Gal4 proteins. […] At the end of 24 hour incubation, total RNA was isolated using TriZol reagent (Invitrogen). The isolated RNA is then reverse-transcribed using oligo(dT) primer and Mo-MLV reverse transcriptase (Invitrogen) with DNAse I (Ambion) treatment for 30 min. The one-tenth of the produced cDNA was amplified by PCR using Taq DNA polymerase (Invitrogen) and two reporter sequence-specific primers. The PCR products were fluorescently labeled by primer extension with 6-arboxyfluorescein (6-FAM) 5'-labeled reporter sequence-specific primer (2 min at 95 C, 20 s at 68 C and 10 min at 72 C) and these products were digested with 5U of HpaI (New England Biolabs) for 2h at 37 C. The fragments were purified using Qiaquick PCR columns (Qiagen), analyzed on an ABI 3130xL genetic analyzer (Applied Biosystems) with peak positions identified by using a set of X-rhodamine (ROX)-labeled MapMarker1000 molecular weight standards (BioVentures). The raw capillary electrophoresis data was processed using Attagraph software (Attagene).
# Nuclear respiratory factor 1 (Homo sapiens), sequence (Q16656 whole entry, looked up): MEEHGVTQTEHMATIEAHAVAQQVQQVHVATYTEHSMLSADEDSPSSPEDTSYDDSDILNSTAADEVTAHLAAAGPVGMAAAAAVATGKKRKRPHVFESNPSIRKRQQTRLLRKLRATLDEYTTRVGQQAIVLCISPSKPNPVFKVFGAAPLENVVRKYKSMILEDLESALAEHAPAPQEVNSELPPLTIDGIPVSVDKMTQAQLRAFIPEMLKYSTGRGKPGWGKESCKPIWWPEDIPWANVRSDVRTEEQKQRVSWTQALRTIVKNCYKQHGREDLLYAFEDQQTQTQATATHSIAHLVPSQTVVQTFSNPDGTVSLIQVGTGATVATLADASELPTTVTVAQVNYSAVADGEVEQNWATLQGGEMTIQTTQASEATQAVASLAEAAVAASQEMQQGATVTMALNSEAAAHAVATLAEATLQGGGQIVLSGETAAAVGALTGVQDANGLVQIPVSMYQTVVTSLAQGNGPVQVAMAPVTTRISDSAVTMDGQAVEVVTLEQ
Compound,outcome,AC50
Cc1cc(C(F)(C(F)(F)F)C(F)(F)F)ccc1NC(=O)c1cccc(I)c1C(=O)NC(C)(C)CS(C)(=O)=O,inactive,
CC(F)(F)CC(F)(F)F,inactive,
CN(C)C(=S)S,inactive,
CNC(=O)O/N=C/C(C)(C)S(C)(=O)=O,inactive,
O=S1OC[C@@H]2[C@H](CO1)[C@]1(Cl)C(Cl)=C(Cl)[C@@]2(Cl)C1(Cl)Cl (stereo not given in full),inactive,
Clc1cccc(Cl)c1Cl,inactive,
CC(=Cc1ccccc1)[N+](=O)[O-],,17.2 µM (active)
Cc1cc(Cl)ccc1N,inactive,
CC[N+](CC)(CC)CC,inactive,
Nc1ccc(-c2ccccc2)cc1,inactive,
O=C(NC(=O)c1c(F)cccc1F)Nc1cc(Cl)c(OC(F)(F)C(F)C(F)(F)F)cc1Cl (stereo not given),inactive,
Cc1ccccc1OP(=O)(Oc1ccccc1C)Oc1ccccc1C,inactive,
O=[N+]([O-])c1ccc(Nc2ccccc2)cc1,inactive,
Cc1cccc(OP(=O)(Oc2cccc(C)c2)Oc2cccc(C)c2)c1,inactive,
C=C(C)C(=O)OCCCCOC(=O)C(=C)C,inactive,
O=C=Nc1ccc(Cl)cc1,inactive,
O=[N+]([O-])c1cccc2ccccc12,inactive,
COC(=O)Nc1cccc(OC(=O)Nc2cccc(C)c2)c1,inactive,
COc1ccccc1N,inactive,
C=CCN=C=S,inactive,

Compound,outcome,AC50
Cc1ccccc1OP(=O)(Oc1ccccc1)Oc1ccccc1,inactive,
CC1(C)COP(Oc2ccccc2)OC1,inactive,
O=C(Cc1ccccc1)OCCc1ccccc1,inactive,
CCCCS(=O)(=O)Cl,inactive,
O=C(Cl)OCCOCCOC(=O)Cl,inactive,
CCCCOC(C)=O,inactive,
O=c1oc2ccccc2c(O)c1C(CC(O)c1ccc(-c2ccc(Br)cc2)cc1)c1ccccc1 (stereo not given),inactive,19.6 µM (active)
O=C1c2ccccc2C(=O)C1C(=O)C(c1ccccc1)c1ccc(Cl)cc1 (stereo not given),inactive,
CCC(C)(C#N)N=NC(C)(C#N)CC (stereo not given),inactive,
CC(C)(C)c1ccc(CCOc2ncnc3ccccc23)cc1,inactive,
C#CCO,inactive,
C1CN2CCN1CC2,inactive,
C1CCC(C2CCCCC2)CC1,inactive,
COc1nn(C(=O)NS(=O)(=O)c2ccccc2OC(F)(F)F)c(=O)n1C,inactive,
c1ccc2sc(SNC3CCCCC3)nc2c1,inactive,
BrCC(Br)c1ccccc1 (stereo not given),inactive,
CCC[CH2][Sn]([Cl])([Cl])[CH2]CCC,,0.778 µM (active)
ClCc1ccccc1Cl,inactive,
C=CCCl,inactive,
